Experimental data as given in PubChem BioAssay (Tox21).
Results filed as inconclusive are left out. A number with no mark means an inactive call. Active and inactive are the calls of the source. The call rests on the fitted dose curve.

Molecular target: Beta-2 adrenergic receptor (Homo sapiens) (UniProt P07550)
Experiment: Adrenergic beta2 receptor (ADRB2) small molecule agonists, cell-based qHTS assay (AID 1963593);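 further: CHO cells stably overexpressing human ADRB2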
Conditions: CHO-ADRB2 cells, cAMP HTRF, 30 min; series mostly up to 92.4 µM; activation: at the top concentration
How it was run: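 CHO cells stably over-expressing ADRB2 were plated overnight at 37C, then dosed with compounds plus a stimulation mix containing 100uM IBMX and 25uM Ro-20-1724 for 0.5hr at room temperature. cAMP was measured by HTRF competition, 1hr.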
On the % scale 0 is the no-effect control and ±100 the full control effect.

Sequence of Beta-2 adrenergic receptor (Homo sapiens) (P07550 whole entry, looked up): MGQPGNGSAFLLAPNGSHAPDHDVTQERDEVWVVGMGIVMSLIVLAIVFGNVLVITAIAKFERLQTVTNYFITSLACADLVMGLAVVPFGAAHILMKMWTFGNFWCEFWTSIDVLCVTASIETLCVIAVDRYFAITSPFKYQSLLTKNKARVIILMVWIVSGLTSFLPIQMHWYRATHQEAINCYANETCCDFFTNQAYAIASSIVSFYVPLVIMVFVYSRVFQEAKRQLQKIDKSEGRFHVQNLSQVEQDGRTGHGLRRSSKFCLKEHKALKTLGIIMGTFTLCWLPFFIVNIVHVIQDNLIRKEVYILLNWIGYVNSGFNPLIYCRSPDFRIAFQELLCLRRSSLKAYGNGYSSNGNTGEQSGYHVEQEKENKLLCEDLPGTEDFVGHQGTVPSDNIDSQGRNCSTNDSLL

In the case of `Nc1c(NC/C=C\COc2cc(CN3CCCCC3)ccn2)c(=O)c1=O`, the activation is reported as -3.93% [at 19 µM].

First: O=S(=O)(O)c1ccc2cc(O)c(S(=O)(=O)O)cc2c1
Second: O=Cc1cccc([N+](=O)[O-])c1
The “activation” value of the first is lower: 2% for the first, 3.49% for the second.

Compared with `COCCOCCOCCOCCOC`, `COCCOCCOCCOCCOCCO` is higher in “activation” value: -21.5% for the first, -17.7% for the second.

Going from `CCCO` to `CCCCC(C)C(=O)O` (configuration not stated), the “activation” value rises from 4.53% to 11.1%.

First: O=[N+]([O-])c1ccc(Oc2ccc([N+](=O)[O-])cc2)cc1
Second: CC(=O)OCCN(CCOC(C)=O)c1ccc(N=Nc2ccc([N+](=O)[O-])cc2C#N)cc1
The “activation” value of the first is higher: 0.461% for the first, -1.54% for the second.

Compared with `CS(C)(=O)=O`, `CC(CCC(=O)O)C(=O)O` (configuration not stated) is higher in “activation” value: -39.5% for the first, 0.91% for the second.

Going from `O=c1[nH]c(=O)c2cn[nH]c2[nH]1` to `O=C1OC(=O)c2ccccc21`, the “activation” value rises from 18.8% to 23.2%.

First: CCCCCCCC(=O)N(C)C
Second: CCCC(C)CCC(C)=O (configuration not stated)
The “activation” value of the first is lower: -1.63% for the first, 5.25% for the second.

First: CCCCCCCCO[C@@H]1O[C@H](CO)[C@@H](O)[C@H](O)[C@H]1O
Second: OC[C@H]1O[C@H](O[C@H]2O[C@H](CO)[C@@H](O)[C@H](O)[C@H]2O)[C@H](O)[C@@H](O)[C@@H]1O
The “activation” value of the first is lower: -18.9% for the first, 20.1% for the second.

First: C/C=C/C(=O)C1=C(C)C=CCC1(C)C
Second: CC(C)CC(O)Cc1ccccc1 (configuration not stated)
The “activation” value of the first is lower: -18.9% for the first, 11.5% for the second.

First: C1CN(CCOCCN2CCOCC2)CCO1
Second: C=CCOCC(O)CO (configuration not stated)
The “activation” value of the first is lower: -15.9% for the first, 7.68% for the second.

With `CCOC(C)(C)C` the “activation” value was 22%.

First: CC[N+](C)(C)c1cccc(O)c1
Second: Cc1ccc(N=Nc2c(O)ccc3ccccc23)c(C)c1
The “activation” value of the first is lower: -20.5% [at 42.5 µM] for the first, 34.7% [at 42.5 µM] for the second.

Going from `CC(C)N=C(N)/N=C(\N)Nc1ccc(Cl)cc1` to `CC(=O)NC(Cc1ccccc1)C(=O)O` (configuration not stated), the “activation” value rises from 2.25% [at 42.5 µM] to 23.9% [at 42.5 µM].

With `CCCOCCO` the Potency was “inactive”.
